We go through 10 molecules from PubChem BioAssay (NCATS).

Molecules are shown by their SMILES. Results filed as inconclusive are left out. Activity calls are given as the source filed them. Unless noted, calls come from the whole dose curve.

A short description of test [1]: qHTS for Inhibitors of the Functional Ribonucleoprotein Complex (vRNP) of Lassa (LASV) Arenavirus: LASV Primary Screen - GLuc reporter signal (AID 1347082; calls by dose curve; tested in HEK293 reporter line; note: nearly all actives have a fitted effect of over 60% in size; note: potency is the fitted concentration of half-maximal effect; for activity change, negative = inhibition: % is set by controls: 0 for no effect and ±100 for the full control effect).
The nature of test [2]: qHTS for Inhibitors of the Functional Ribonucleoprotein Complex (vRNP) of Lassa (LASV) Arenavirus: Viability assay - alamar blue signal for LASV Primary Screen (AID 1347083; calls by dose curve; tested in HEK293 reporter line; note: nearly all actives have a fitted effect of over 80% in size; note: potency is the fitted concentration of half-maximal effect).
The nature of test [3]: qHTS for Inhibitors of the Functional Ribonucleoprotein Complex (vRNP) of Lymphocytic Choriomeningitis Arenaviruses (LCMV): Viability assay - alamar blue signal for LCMV Primary Screen (AID 1347085; calls by dose curve; tested in HEK293 reporter line; note: nearly all actives have a fitted effect of over 80% in size; note: potency is the fitted concentration of half-maximal effect).
Test [4] deals with Nucleoprotein (Lymphocytic choriomeningitis virus (strain Armstrong)) (UniProt P09992). Nature of the test: qHTS for Inhibitors of the Functional Ribonucleoprotein Complex (vRNP) of Lymphocytic Choriomeningitis Arenaviruses (LCMV): LCMV Primary Screen - GLuc reporter signal (AID 1347086). For activity change, negative = inhibition: % is set by controls: 0 for no effect and ±100 for the full control effect. Note: nearly all actives have a fitted effect of over 70% in size. Note: potency is the fitted concentration of half-maximal effect.
The nature of test [5]: Cytotoxicity counterscreen for inhibitors of SARS-CoV-2 cell entry (AID 1645845). Note: nearly all actives have a fitted effect of over 50% in size. An outline of the steps:
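48 h compound treatment (after 1 h preincubation), HEK293-ACE2 cells, 37 C/5% CO2; ATP luminescence endpoint; normalized to cell wells and media blanks.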

The test system of a further test is CRL-7250. Put plainly: qHTS assay to identify novel small-molecules to repurpose for Merkel cell carcinoma treatment (AID 1296009; active = well fitted inhibition curve with a large enough effect; note: nearly all actives have a fitted effect of over 60% in size). The following applies: MCC and control cell lines, CellTiter-Glo viability, 72 h; series mostly up to 92 µM. A digest of the protocol:
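72 hr, 37 degree celsius; NPC 8-pt / MIPE 11-pt dose response; compound pinned in DMSO; CellTiter-Glo, 10 min RT, luminescence; normalized to no-cell and DMSO controls.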
Background: In qHTS, concentration-response curves come from the screen itself.

Test [6] is described as follows: Primary qHTS for inhibitors of SARS-S pseudo-typed particle cell entry (AID 1479145). Note: % is set by controls: 0 for no effect and ±100 for the full control effect; nearly all actives have a fitted effect of over 45% in size.
The nature of test [7]: Primary qHTS for Huh7 cytotoxicity: counterscreen for inhibitors of MERS-S pseudotyped particle cell entry (AID 1479147). The following applies: outcome: dose series up to 57.1 µM unless noted.
A short description of test [8]: Primary qHTS for inhibitors of MERS-S pseudo-typed particle cell entry (AID 1479149). Note: nearly all actives have a fitted effect of over 60% in size.
Test [9] can be described thus: Primary qHTS for Vero E6 cytotoxicity: counterscreen for inhibitors of SARS-S pseudo-typed particle cell entry (AID 1479150). The following applies: outcome: dose series up to 57.1 µM unless noted.
Test [10] is described as follows: Primary qHTS to identify inhibitors of SARS-CoV-2 cell entry (AID 1645846). Note: nearly all actives have a fitted effect of over 45% in size. The following applies: activity change, negative = inhibition: at 57.1 µM (top of the series) unless noted. An outline of the steps: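 Inhibition of spike-mediated entry was scored in human ACE2-transfected Expi293F cells. Particles were MLV-pseudotyped with Wuhan-Hu-1 S carrying a 19-aa C-terminal deletion; signal was luciferase after two days, scaled between spike PP and fusion-protein-free PP.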

Test [11] can be described thus: qHTS Assay for Lipid Storage Modulators (AID 1519). For activity change, negative = inhibition: % is set by controls: 0 for no effect and ±100 for the full control effect. The note with it: Drosophila S3 cells, BODIPY lipid droplet/cell ratio, laser cytometry, cells loaded with oleic acid. An outline of the steps: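 Cells seeded at 5,000 per well were treated with compounds over a concentration series and loaded with oleic acid (400 uM, as added). Lipid droplet fluorescence (488 nm excitation, 500-530 nm channel) was read by laser-scanning cytometry and normalized to 20 uM Triacsin C.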

Test [12] is described as follows: qHTS profiling of the MIPE4 collection as inhibitors of Plasmodium falciparum (3D7) proliferation (AID 743344; call rule not given here;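 note: scaled between DMSO vehicle wells and 0.29 µM artemisinin as full inhibition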). The following applies: P. falciparum 3D7 in erythrocytes, SYBR Green DNA fluorescence, 72 h; at 28.5 µM (top of the series) unless noted. An outline of the steps:
(§1)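 Erythrocytes infected with P. falciparum (0.3% parasitemia, 2.5% hematocrit) incubated with compounds 72 h at 37 C, 5% CO2. Lysis with saponin/Triton buffer containing SYBR Green I, overnight at room temperature in the dark; DNA fluorescence (485/535 nm) normalised to 0.29 uM artemisinin and DMSO.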

Test [13] is described as follows: qHTS profiling of the MIPE4 collection as inhibitors of Plasmodium falciparum (DD2) proliferation (AID 743345; call rule not given here). The following applies: P. falciparum Dd2 in erythrocytes, SYBR Green DNA, 72 h; at 28.5 µM (top of the series) unless noted. A digest of the protocol:
as §1

Test [14] is described as follows: qHTS profiling of the MIPE4 collection as inhibitors of Plasmodium falciparum (DD2) proliferation (Rep 2) (AID 743346; call rule not given here). The note with it: P. falciparum Dd2 in erythrocytes, SYBR Green DNA, 72 h; at 28.5 µM (top of the series) unless noted. An outline of the steps: as §1
A short description of test [15]: Confirmatory qHTS for VERO E6 Cytotoxicity Assay: Counterscreen for SARS-CoV-2 CPE Assay (AID 1508605). Note: % is set by controls: 0 for no effect and ±100 for the full control effect; nearly all actives have a fitted effect of over 60% in size.
The nature of test [16]: Confirmatory qHTS for activators (rescue) of SARS-CoV-2 Cytopathic Effect (CPE) (AID 1508606). Note: 0% is about no effect; nearly all actives have a fitted effect of over 70% in size.

Nucleoprotein (Lymphocytic choriomeningitis virus (strain Armstrong)), sequence (P09992 whole entry, looked up): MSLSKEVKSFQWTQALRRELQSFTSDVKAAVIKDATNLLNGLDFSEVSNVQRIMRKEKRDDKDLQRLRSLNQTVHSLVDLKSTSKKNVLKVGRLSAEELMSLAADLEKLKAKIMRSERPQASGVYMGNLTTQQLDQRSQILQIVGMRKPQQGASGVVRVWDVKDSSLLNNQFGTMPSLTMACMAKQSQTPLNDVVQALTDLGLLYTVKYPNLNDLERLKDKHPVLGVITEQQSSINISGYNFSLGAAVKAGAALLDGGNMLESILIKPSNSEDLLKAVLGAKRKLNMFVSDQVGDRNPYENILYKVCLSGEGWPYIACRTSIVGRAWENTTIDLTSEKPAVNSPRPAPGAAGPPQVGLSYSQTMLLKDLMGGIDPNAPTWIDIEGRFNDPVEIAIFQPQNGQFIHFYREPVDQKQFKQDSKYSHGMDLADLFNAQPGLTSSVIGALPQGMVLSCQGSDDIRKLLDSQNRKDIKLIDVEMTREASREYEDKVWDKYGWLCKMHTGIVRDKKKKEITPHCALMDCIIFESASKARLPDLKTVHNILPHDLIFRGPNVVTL

With `CN1CCC(COc2cnc(-c3cccc(Cn4nc(-c5cccc(C#N)c5)ccc4=O)c3)nc2)CC1`, the Potency in [1] is 5.44 µM (active); in [2] it was 0.153 µM (active); in test [3] it was 0.0611 µM (active); in test [4], 0.685 µM (active). Moreover, the Potency entry (in [5]; with CRL-7250) was “inactive” each time.

As for `CCOC(=O)O[C@]1(C(=O)OCCl)CC[C@@H]2[C@H]3CCC4=CC(=O)C=C[C@]4(C)[C@@H]3[C@@H](O)C[C@@]21C`, the Potency result (in test [1]; in test [2]; in test [3]; in test [4]; in the test on CRL-7250) was “inactive” each time.

On to `O=C(C[C@@H]1CC=CCCC(=O)O[C@H](c2ccccc2)CNC1=O)NCc1ccc(Cl)cc1`, for which the Potency entry (in test [1]; in [2]; in [3]; in [4]; with CRL-7250) was “inactive” each time.

Regarding `CN1C(C(=O)Nc2ccccn2)=C(O)c2sc(Cl)cc2S1(=O)=O`, the Potency is 24.3 µM (active) in test [1], 15.3 µM (active) in test [2], 24.3 µM (active) in test [3] and 15.3 µM (active) in [4]. Besides, the Potency entry (in [6]; in test [8]; in [5]; in the test with CRL-7250) was “inactive” throughout. For the same molecule, the molecule was called inactive in test [7] and in [9]. Also, in test [10], the activity change, negative = inhibition came to 2.28%.

As to `CN(C)CC(=O)N1CCC(c2ccc(NC(=O)c3ncc(C#N)[nH]3)c(C3=CCCCC3)c2)CC1`, the Potency entry (in test [1]; in test [2]; in test [3]; in test [4]; in [5]; with CRL-7250) was “inactive” each time.

As for `CC(=O)N[C@@H]1[C@H](O[C@@H]2c3ccc(c(Cl)c3)Oc3cc4cc(c3O[C@H]3O[C@H](CO)[C@@H](O)[C@H](O)[C@H]3NC(=O)CCCCCCCC(C)C)Oc3ccc(cc3Cl)C[C@H]3NC(=O)[C@H](N)c5ccc(O)c(c5)Oc5cc(O)cc(c5)[C@H](NC3=O)C(=O)N[C@H]4C(=O)N[C@H]3C(=O)N[C@@H]2C(=O)N[C@@H](C(=O)O)c2cc(O)cc(O[C@H]4O[C@H](CO)[C@@H](O)[C@H](O)[C@H]4O)c2-c2cc3ccc2O)O[C@H](CO)[C@@H](O)[C@@H]1O`, the Potency entry (in test [1]; in test [2]; in test [3]; in test [4]; with CRL-7250) was “inactive” throughout.

Consider `CN1[C@H]2CC(OC(=O)[C@@H](CO)c3ccccc3)C[C@H]1[C@H]1O[C@H]12` (stereo partly specified), for which the activity change, negative = inhibition in test [11] (at 25.7 µM (top of the series)) is -0.085% (inactive). Also, the figures for the max response in test [11] (measured here: cell count channel max response) and in test [11] (measured here: lipid channel max response) were 9.59% and 10.6%, respectively. In [12], this molecule showed a parasite growth, % of DMSO control of 96.6%. The parasite growth remaining, % of DMSO control (lower = more inhibition) in test [13] worked out at 107%. The molecule further gave a parasite growth, % of control (lower = inhibition) in test [14] of 72.3%. In addition, the Potency result (in test [1]; in test [2]; in test [3]; in [4]; in the test on CRL-7250) was “inactive” throughout.

`CCCCCCCCCCCCc1ccc(S(=O)(=O)Nc2nncs2)cc1`: the Potency entry in [1], in test [2], in test [3], in [4], in [15] and in test [16] was “inactive” throughout. The Potency result (in test [5]; in the test on CRL-7250) was “inactive” each time. In addition, in [10], the activity change, negative = inhibition was -14.7%.

In the case of `OC1CCC(Nc2ncc3nc(Nc4c(F)cc(F)cc4F)n([C@@H]4CCOC4)c3n2)CC1` (stereo partly specified), the Potency result (in test [1]; in test [5]; in test [10]; in the test with CRL-7250) was “inactive” in each case. Also, the Potency is 24.3 µM (active) in test [2] and 21.7 µM (active) in test [3].

`Cc1ccccc1C(C(=O)NC1CCCCC1)N(C(=O)CNc1ccc(C#N)cc1)c1cccc(F)c1` (stereo unspecified): the Potency result (in test [1]; in test [2]; in [3]; in test [4]; in test [5]; in the test on CRL-7250) was “inactive” in each case. Moreover, the activity change, negative = inhibition in [10] stood at 1.58%.
